HP1b chromo inh – HTS for Inhibitors of HP1-beta Chromodomain Interactions with Methylated Histone Tails | AID 540317, 2011 | Chromobox protein homolog 1 (Homo sapiens), P83916 | 0.56% of 390,000 active | Potency, µM (series often up to 114 µM), for inactives: at the highest dose activity change, negative = inhibition, hits mostly inhibitors | AlphaScreen HP1-beta / biotin-H3K9me3 peptide binding; further: potency means the concentration at half of the fitted maximal effect; nearly all actives have a fitted effect of over 70% in size
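AlphaScreen: HP1-beta (50 nM) preformed 30 min with biotin-H3(1-18)K9me3 peptide (50 nM) in PBS pH 7.4, 0.01% Tween-20. Compound added for 30 min at RT, then streptavidin donor/nickel chelate acceptor beads (10 ug/mL) for 30 min.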
JMJD2A Tudor inh – qHTS Assay for Inhibitors of JMJD2A-Tudor Domain | AID 504339, 2011 | 4.4% of 390,000 active | Lysine-specific demethylase 4A (Homo sapiens), O75164 | Potency, µM (top dose mostly 114 µM), for the others: at the highest dose activity change, negative = inhibition, hits mostly inhibitors | AlphaScreen JMJD2A-Tudor / H3K4me3 peptide binding; further: potency means the concentration at half of the fitted maximal effect; on the % scale 0 is the no-effect control and ±100 the full control effect; nearly all actives have a fitted effect of over 50% in size
Target sequence (O75164 whole entry, looked up, the tested form may be a part): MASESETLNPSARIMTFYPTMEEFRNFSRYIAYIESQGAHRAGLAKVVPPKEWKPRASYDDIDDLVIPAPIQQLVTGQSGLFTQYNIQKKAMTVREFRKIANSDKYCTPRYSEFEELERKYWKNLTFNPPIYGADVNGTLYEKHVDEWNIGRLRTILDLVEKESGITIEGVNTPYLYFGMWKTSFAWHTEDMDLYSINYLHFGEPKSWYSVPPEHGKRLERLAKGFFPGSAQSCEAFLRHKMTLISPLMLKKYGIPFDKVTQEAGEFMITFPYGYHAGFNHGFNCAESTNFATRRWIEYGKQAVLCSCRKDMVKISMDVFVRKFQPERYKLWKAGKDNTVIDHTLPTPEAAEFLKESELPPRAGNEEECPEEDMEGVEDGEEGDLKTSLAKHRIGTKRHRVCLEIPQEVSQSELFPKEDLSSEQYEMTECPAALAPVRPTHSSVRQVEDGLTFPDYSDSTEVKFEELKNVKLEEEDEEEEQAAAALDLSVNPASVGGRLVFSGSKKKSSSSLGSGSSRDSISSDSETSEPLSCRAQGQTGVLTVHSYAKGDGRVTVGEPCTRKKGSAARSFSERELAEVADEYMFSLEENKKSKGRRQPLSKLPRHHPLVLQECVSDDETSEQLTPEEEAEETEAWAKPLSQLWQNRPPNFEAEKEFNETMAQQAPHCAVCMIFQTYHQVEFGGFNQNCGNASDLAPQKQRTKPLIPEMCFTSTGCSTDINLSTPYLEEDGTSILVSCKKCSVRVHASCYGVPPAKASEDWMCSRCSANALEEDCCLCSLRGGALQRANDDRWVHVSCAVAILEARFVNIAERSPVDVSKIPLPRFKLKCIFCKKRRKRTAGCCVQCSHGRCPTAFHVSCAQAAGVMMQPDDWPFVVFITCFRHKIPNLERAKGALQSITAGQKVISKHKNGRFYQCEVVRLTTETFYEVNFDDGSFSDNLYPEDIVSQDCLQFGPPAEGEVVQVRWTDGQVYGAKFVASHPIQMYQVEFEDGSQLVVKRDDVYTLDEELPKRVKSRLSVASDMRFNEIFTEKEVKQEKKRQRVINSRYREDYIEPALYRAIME
BAZ2B inh – qHTS Assay for Inhibitors of BAZ2B; Bromodomain adjacent to zinc finger domain protein 2B (Homo sapiens), Q9UIF8; AlphaScreen BAZ2B-H3K14Ac peptide displacement; Potency, µM (titrated, usually from 114 µM), for the others: at the highest dose activity change, negative = inhibition, usual class: inhibitors; 4.4% of 360,000 active; AID 504333, 2011; further: potency means the concentration at half of the fitted maximal effect; on the % scale 0 is the no-effect control and ±100 the full control effect; nearly all actives have a fitted effect of over 60% in size
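BAZ2B (50 nM) with biotin-H3(5-23)K14Ac peptide (50 nM) in PBS pH 7.4, 0.01% Tween-20, preformed 30 min, then compound 30 min at room temperature; top concentration 110uM. AlphaScreen streptavidin donor/nickel chelate acceptor beads (10 ug/mL final), 20 min dark, signal read.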
Six1-Eya2 blk – qHTS Assay for Inhibitors of the Six1/Eya2 Interaction; AID 651725, 2012; activity change, % (test concentration not listed); AlphaScreen GST-Six1/His-Eya2 binding, biochemical; hits give low values; 0.56% of 360,000 active; in the data active means activity change below about -65%; inconclusive means mostly about -30% to -63%; further: on the % scale 0 is the no-effect control and ±100 the full control effect
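Six1/Eya2 binding was read as AlphaScreen signal after compounds were pinned into GST-Six1 plus His-tagged Eya2 (5X stock 250/500 nM) in pH 8.0 Tris/NaCl/TCEP buffer, beads added, then incubated 1 h, 37 C, dark.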
G9a inh – qHTS Assay for Inhibitors of Histone Lysine Methyltransferase G9a | G9a H3K9 monomethylation, AlphaScreen, 2 h | Potency, µM (titrated, usually from 102 µM), without a hit: top-dose activity, negative = inhibition, actives largely listed as inhibitors | 8.8% of 350,000 active | AID 504332, 2011; further: potency means the concentration at half of the fitted maximal effect; on the % scale 0 is the no-effect control and ±100 the full control effect; nearly all actives have a fitted effect of over 75% in size
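Compounds were preincubated with 20 nM G9a for 15 min, after which biotinylated H3K9 peptide (500 nM) and SAM (20 uM) started a 2 h room-temperature reaction. Monomethylated product was quantified by antibody-based AlphaScreen chemiluminescence.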
CtBP-E1A blk – qHTS Assay for Inhibitors of the CtBP/E1A Interaction; CtBP / adenovirus E1A interaction (AlphaScreen); AlphaScreen GST-E1A/His-CtBP binding, 1536-well; hits give low values; activity change, % (no concentration beside the values); 0.49% of 340,000 active; AID 651724, 2012; in the data active means activity change below about -65%; inconclusive means mostly about -30% to -63%; further: on the % scale 0 is the no-effect control and ±100 the full control effect
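Protein mix (5X: 125 nM each GST-E1A, His-CtBP) was incubated with pinned compound 2 h at 37 deg C in dark, in 50 mM Tris pH 8.0 buffer with 300 mM NaCl. Glutathione donor and nickel acceptor beads followed; AlphaScreen signal read after 1 h.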
Starred values were filed as active, the others as inactive; i = inactive; u = inconclusive; x = not tested or not shown; [ ] = remark or other dose. In the library only some 10% were active in any assay of this set; here they are far more common. Unless noted, the call rests on the fitted dose curve; in most records, active means well fitted inhibition curve with a large enough effect; inconclusive means small, poorly fitted or top-dose-only effect; inactive means no such curve, though single readings can be large or run the other way.

SMILES	HP1b chromo inh	JMJD2A Tudor inh	BAZ2B inh	Six1-Eya2 blk	G9a inh	CtBP-E1A blk
CCc1oc2ccccc2c1C(=O)CCN1CCCCC1	39%	-22%	8%	-3	1.4µM*	-3
Cc1cccc(N2CCN(C(=O)c3ccc4nc(N5CCC(C)CC5)sc4c3)CC2)c1C	7%	-34%	-16%	x	u	x
CCNc1ncc2nc(-c3ccccc3)c(=O)n(Cc3cccc(OC)c3)c2n1	x	x	x	x	5%[0.501 µM]	x
CC(=O)c1ccc(OCc2cc(=O)n3ccsc3n2)cc1	36%	-9%	-26%	2	2%[59 µM]	-3
COCCNc1ncnc2ccc(-c3ccccc3OC)cc12	x	x	x	x	9%[0.501 µM]	x
COCCNc1nnc(SCC(=O)Nc2cc(C)on2)s1	49%	-5%	1%	3	50%[12.7 µM]	x
CC(=O)C1=C(C)NC(SCC(N)=O)=C(C#N)C1C (configuration not stated)	u	13µM*	-8%	0	u	5
CCc1ccc(C(=O)c2cn(CC(=O)Nc3cccc(C)c3C)c3nc(C)ccc3c2=O)cc1	5%	u	u	x	-7%[59 µM]	x
Cn1cc(C(=O)N/N=C/c2c(O)ccc3ccccc23)ccc1=O	39%	-29%	u	-89*	u	x
CNS(=O)(=O)c1cccc2cccnc12	-3%	-10%	-4%	0	-8%	4
COc1cccc(NC(=O)CCNS(=O)(=O)c2ccc3c(c2)CCCC(=O)N3)c1	-9%	-6%	-9%	x	1%[59 µM]	x
CCC(C)NC(=O)CCC(=O)N1Cc2ccccc2Oc2ncccc21 (configuration not stated)	69%	-19%	49%[57.1 µM]	x	11%[59 µM]	x
CC1=C(c2ccccc2)[N+](=O)C2(CCCCC2)N1[O-]	3%	-14%	-13%	14	50µM*	4
CC(C)c1ccc(S(=O)(=O)c2nnn3c2nc(NCCc2ccccc2)c2sccc23)cc1	31%	-18%	-27%	x	-33%[59 µM]	x
COc1ccc(CNC(=O)CS(=O)(=O)c2cccc3nsnc23)cc1	19%[57 µM]	-24%	2%	x	0%[59 µM]	x
CCC(C)N1CCN(C(=O)c2cc(OC)cc(OC)c2)CC1 (configuration not stated)	u	20µM*	79µM*	3	x	9
CCn1cc(/C=C/C(=O)Nc2ccn(Cc3c(F)c(F)cc(F)c3F)n2)cn1	8%	-25%	-6%	-11	45µM*	0
Cc1nc(C/C(=N\N)c2ccc(O)cc2O)cs1	8%	-17%	-22%	0	32µM*	0
COc1ccc(N(C)C(=O)c2cn(C3CCCCC3)c(=O)c3c2c2ccccc2n3C)cc1	15%	u	-30%	x	-34%[59 µM]	x
COc1ccc(SCC(=O)c2cc(C)c(OC(=S)N(C)C)c(C)c2)cc1	72%	12%	5%	-1	40µM*	-1
Cc1cccc(OCC(=O)NNC(=O)Cn2c(=O)cnc3ccccc32)c1	44%	-2%	-4%	1	-7%[2.33 µM]	-3
COc1cc(/C=C/[N+](=O)[O-])ccc1OCc1cccc(C(=O)O)c1	7%	-31%	28µM*	-76*	14µM*	2
CCCCn1c(-c2ccco2)nc2ccccc2c1=O	49%	5%	-22%	-6	50µM*	-5
Fc1ccc(N2CCN(c3nc(CN4CCOCC4)nc4scc(-c5ccccc5)c34)CC2)cc1	u	45µM*	11µM*	-7	8.9µM*	x
Cc1ccccc1NC(=O)c1c(NC(=O)C(C)Oc2cccc(Cl)c2)sc2c1CCCC2 (configuration not stated)	-16%	-12%	-9%	x	u	x
SMILES	HP1b chromo inh	JMJD2A Tudor inh	BAZ2B inh	Six1-Eya2 blk	G9a inh	CtBP-E1A blk
CCN(Cc1ccccc1)C(=O)Cn1c(=O)n(-c2ccc(Cl)c(Cl)c2)c(=O)c2c(C)c(C(=O)N(C)C)sc21	-11%	-28%	u	x	4%[59 µM]	x
COc1ccc(C(C#N)=C2C=CC(=NO)C(C)=C2Cl)cc1	u	8.9µM*	x	-28	x	27
COc1cccc(NC(=S)NN=C2CCCCCC2)c1	-34%	u	56µM*	-4	10µM*	-4
CCCN1C(=O)S/C(=C\c2ccc(N3CCOCC3)o2)C1=O	u	u	-38%	5	4µM*	-6
COc1cc(OC)c(NC(=O)Cn2cnc3nc4c(cc3c2=O)CCCC4)cc1Cl	14%[57 µM]	-12%	1%	x	14%[59 µM]	x
COc1ccc(CC2(C)OC(c3ccc([N+](=O)[O-])cc3)=NN2C(C)=O)cc1 (configuration not stated)	u	u	u	u	11µM*	1
COc1cc(N=Nc2cccc(S(N)(=O)=O)c2)c2ccccc2c1N	28µM*	13µM*	13µM*	u	13µM*	-71*
Cc1cccc(CNC(=O)CS(=O)(=O)c2cccc3nsnc23)c1	12%[57 µM]	-30%	-1%	x	30%[59 µM]	x
Cc1nn2c(C)c(C(=O)NCc3cccc(Br)c3)cnc2c1-c1ccccc1	25%	-9%	0%	x	17%[59 µM]	x
CC1=Nc2ccccc2N=C(NC(=O)/C=C/C(=O)O)C1c1ccccc1 (configuration not stated)	44%	-16%	-27%	3	11µM*	5
NC(C(=O)O)[C@H](O)C(=O)O (some centres not stated)	x	x	x	x	6%[59 µM]	x
O=S(=O)(c1cc(O)ccc1O)c1cccc2c(S(=O)(=O)c3cc(O)ccc3O)cccc12	16µM*	18µM*	11µM*	u	20%[2.33 µM]	-16
CCN1CCN(C(c2ccccc2)c2sc3nc(C)nn3c2O)CC1 (configuration not stated)	47%	-4%	6%	4	25%[12.7 µM]	-2
Cc1ccc(S(=O)(=O)n2nc(-c3ccco3)nc2SCc2ccccc2)cc1	21%	-29%	u	-1	u	3
CCN(CC)c1ccc(NC(=O)c2c(C)noc2C)cc1	15%	-27%	u	-3	28µM*	4
CC(=O)Oc1ccc(-c2csc(Nc3ccc(Cl)cn3)n2)cc1	21%	-20%	-19%	-2	29%	-7
